Source: PubChem BioAssay (NCATS)
Values without a mark were called inactive. Inconclusive results are not listed. Where a call stands in place of a potency, no number is given. Calls of active or inactive are those of the source. Unless noted, the call rests on the fitted dose curve.

Columns and labels:
[1] = qHTS to identify inhibitors of the type 1 interferon - major histocompatibility complex class I in skeletal muscle: primary screen against the NCATS Mechanism Interrogation Plate v5.0 (MIPE) Libary (AID 1347411; active means well fitted curve in the direction sought with a large enough effect; an effect the other way counts as inactive or inconclusive; further: nearly all actives have a fitted effect of over 65% in size; further: potency means the concentration at half of the fitted maximal effect)
Procedure, shortened: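 Immortalized human C25cl48 myoblasts with HiBit knocked into endogenous HLA-B*08:01 were stimulated with 4.0 ng/ml IFN-beta and exposed to compounds (11-point 1:3 titration, top 46 uM final) for 24 hrs at 37 C; HiBiT lytic luminescence measured.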

[2] = molecular target: Calcium and integrin-binding protein 1 (Homo sapiens) (UniProt Q99828); assay: Primary qHTS for Identification of Calcium Integrin Binding Protein 1 (CIB1) Competitor (AID 1508620; active means well fitted curve in the direction sought with a large enough effect; an effect the other way counts as inactive or inconclusive;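 further: GST tagged CIB1 binding a fluorescein labelled alphaIIb integrin peptide tracer; top concentration of the series differs between compounds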)
Calcium and integrin-binding protein 1 (Homo sapiens), sequence (Q99828 whole entry, looked up): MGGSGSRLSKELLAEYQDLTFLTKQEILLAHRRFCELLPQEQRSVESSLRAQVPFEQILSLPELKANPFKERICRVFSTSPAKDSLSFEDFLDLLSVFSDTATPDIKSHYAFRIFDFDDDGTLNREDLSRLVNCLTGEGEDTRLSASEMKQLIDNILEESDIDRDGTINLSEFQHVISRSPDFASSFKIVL
Procedure, shortened: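 Fluorescence polarization competition: GST-tagged CIB1 (1 uM final) preincubated with compound 15 min at room temperature, then FITC-labelled alphaIIb peptide (100 nM final) added. After 15 min at room temperature, polarization read at Ex 480/Em 540.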

[3] = Primary qHTS for inhibitors of SARS-S pseudo-typed particle cell entry (AID 1479145); further: nearly all actives have a fitted effect of over 45% in size
[4] = Primary qHTS for Huh7 cytotoxicity: counterscreen for inhibitors of MERS-S pseudotyped particle cell entry (AID 1479147)
[5] = Primary qHTS for inhibitors of MERS-S pseudo-typed particle cell entry (AID 1479149); further: nearly all actives have a fitted effect of over 60% in size
[6] = Primary qHTS for Vero E6 cytotoxicity: counterscreen for inhibitors of SARS-S pseudo-typed particle cell entry (AID 1479150)
[7] = Validation qHTS assay for inhibitors of Activation Induced Cytidine Deaminase (AID): UDG Counterscreen signal (AID 1347427; active means well fitted curve in the direction sought with a large enough effect; an effect the other way counts as inactive or inconclusive)
Procedure, shortened: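 Counterscreen read of UDG activity (2 U/mL, 4/3x) in the FRET deamination format with AID (1 uM, 4/3x), DJC20/DJC23 substrates (250 nM, 4x), 4 h at room temperature. NaOH stop, fluorescence at 560 ex/665 em.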

[8] = molecular target: Single-stranded DNA cytosine deaminase (Homo sapiens) (UniProt Q9GZX7); assay: Validation qHTS assay for inhibitors of Activation Induced Cytidine Deaminase (AID): AID signal (AID 1347429; active means well fitted curve in the direction sought with a large enough effect; an effect the other way counts as inactive or inconclusive)
Single-stranded DNA cytosine deaminase (Homo sapiens), sequence (Q9GZX7 whole entry, looked up): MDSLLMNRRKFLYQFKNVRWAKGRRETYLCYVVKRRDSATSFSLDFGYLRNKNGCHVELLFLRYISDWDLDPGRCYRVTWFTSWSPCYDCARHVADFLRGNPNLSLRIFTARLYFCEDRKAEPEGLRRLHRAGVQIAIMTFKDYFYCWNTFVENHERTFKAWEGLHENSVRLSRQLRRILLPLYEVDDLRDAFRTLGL
Procedure, shortened: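 AID and UDG were combined and compounds added at final up to 114 uM, then DJC20/DJC23 FRET substrate was added for 4 hr at room temperature. NaOH was then added for 30 min before fluorescence was read at 540/590 nm.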

[9] = Primary qHTS for inhibitors of La Crosse Virus (LACV) - induced cell death in SH-SY5Y cells (AID 1508616; active means well fitted curve in the direction sought with a large enough effect; an effect the other way counts as inactive or inconclusive;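 further: top concentration of the series differs between compounds; higher means more rescue of cells from virus-induced death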)
Procedure, shortened: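 Luminescent ATP readout (ATPLite 1step, 5 min room temperature) measured rescue from LACV-induced death after 6 days of infection at 0.01 MOI; normalized to infected DMSO wells and uninfected DMSO wells.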

## COc1ccc(N(C(=O)Oc2c(C)cccc2C)c2ccnc(Nc3ccc(N4CCN(C)CC4)cc3)n2)c(OC)c1
[1]
  Potency: inactive
[2]
  outcome: inactive

## CCN(CC)C(=O)c1ccc(C2=CC3(CCNCC3)Oc3cccc(O)c32)cc1
[1]
  Potency: inactive
[2]
  outcome: inactive

## Cc1[nH]nc2ccc(-c3cncc(OC[C@@H](N)Cc4c[nH]c5ccccc45)c3)cc12
[1]
  Potency: 2620 nM (active)
[2]
  outcome: inactive

## CC(=O)Nc1ccc(OC[C@](C)(O)C(=O)Nc2ccc([N+](=O)[O-])c(C(F)(F)F)c2)cc1
[1]
  Potency: inactive
[2]
  outcome: inactive

## O=C(O)CC(O)C(=O)O (stereo not given)
[3]
  Potency: inactive
[4]
  Potency: inactive
[5]
  Potency: inactive
[6]
  Potency: inactive

## c1ccc(C2(c3ccccc3)CC2C2=NCCN2)cc1 (stereo not given)
[7]
  outcome: inactive
[8]
  outcome: inactive
[4]
  Potency: inactive
[5]
  Potency: inactive
[6]
  Potency: inactive
[9]
  outcome: inactive

## CC(=O)N[C@@H](CCC(N)=O)C(=O)O
[3]
  Potency: inactive
[4]
  Potency: inactive
[5]
  Potency: inactive
[6]
  Potency: inactive

## N#C/C(=C1\SCC(c2ccccc2Cl)S1)n1ccnc1 (stereo not given)
[3]
  Potency: inactive
[4]
  Potency: inactive
[5]
  Potency: inactive
[6]
  Potency: inactive

## COc1c(N2CCNC(C)C2)c(F)cc2c(=O)c(C(=O)O)cn(C3CC3)c12 (stereo not given)
[3]
  Potency: inactive
[4]
  Potency: inactive
[5]
  Potency: inactive
[6]
  Potency: inactive

## Cc1c(C(=O)c2cccc3ccccc23)c2cccc3c2n1[C@H](CN1CCOCC1)CO3
[7]
  outcome: inactive
[8]
  outcome: inactive
[2]
  outcome: inactive

## C[C@@H]1CN(c2c(F)c(N)c3c(=O)c(C(=O)O)cn(C4CC4)c3c2F)C[C@H](C)N1
[3]
  Potency: inactive
[4]
  Potency: inactive
[5]
  Potency: inactive
[6]
  Potency: inactive

## CC(=O)Oc1cccc(C)c1
[3]
  Potency: inactive
[4]
  Potency: inactive
[5]
  Potency: inactive
[6]
  Potency: inactive

## CCCCCCCCCCCCCC(=O)OC(C)C
[3]
  Potency: inactive
[4]
  Potency: inactive
[5]
  Potency: inactive
[6]
  Potency: inactive

## NCCS
[3]
  Potency: inactive
[4]
  Potency: inactive
[5]
  Potency: inactive
[6]
  Potency: inactive

## CCN1CCN(c2cc3c(cc2F)c(=O)c(C(=O)O)cn3C2CC2)CC1
[3]
  Potency: inactive
[4]
  Potency: inactive
[5]
  Potency: inactive
[6]
  Potency: inactive

## COc1ncnc(NS(=O)(=O)c2ccc(N)cc2)c1OC
[3]
  Potency: inactive
[4]
  Potency: inactive
[5]
  Potency: inactive
[6]
  Potency: inactive

## CCC(C)(Oc1ccc(C2(c3ccc(OC(C)(CC)C(=O)O)cc3)CCCCC2)cc1)C(=O)O (stereo not given)
[3]
  Potency: inactive
[4]
  Potency: inactive
[5]
  Potency: inactive
[6]
  Potency: inactive

## CCCCC(CC)COC(=O)/C=C/c1ccc(OC)cc1 (stereo not given)
[3]
  Potency: inactive
[4]
  Potency: inactive
[5]
  Potency: inactive
[6]
  Potency: inactive
